LDHA inh = inhibitors of human lactate dehydrogenase A; activity change, % (values are at about 110 or 230 µM); AID 1347041; 0.15% of 480,000 active; P00338; purified LDHA, NADH/diaphorase-resazurin fluorescence; stronger effect = lower value; in the data active = activity change below about -30%; inconclusive = mostly about -25% to -30%;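 note: plate controls were DMSO wells for no effect and wells without enzyme for full effect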
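Enzyme activity of human lactate dehydrogenase 5 (2 nM; 0.06 mM NADH, 0.2 mM pyruvate, 5 min, RT) is measured via a resazurin/diaphorase fluorescence readout of residual NADH.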
PKM2 act = increases activity of human pyruvate kinase M2 | purified PKM2, Kinase-Glo ATP luminescence, activation; response scale: 0% is enzyme alone, no compound | 0.34% of 260,000 active | P14618 | Potency, µM (doses to about 57.5 µM), for inactives: at the top dose activation, usual class: activators; note: potency is the fitted concentration of half-maximal effect; nearly all actives have a fitted effect of over 55% in size
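ATP formation by purified human PK-M2, quantified via coupled luciferase luminescence after 1 h at room temperature with 0.1 mM ADP and 0.5 mM PEP final.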
GLS inh = blocks human kidney-isoform glutaminase activity | GLS enzymatic activity, qHTS titration | Potency, µM (highest dose often 45.5 µM), inactives show at the top dose activity change, negative = inhibition, actives largely listed as inhibitors | 0.21% of 410,000 active | AID 624170; note: potency is the fitted concentration of half-maximal effect
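Two-point fluorescence kinetic (t0, 30 min RT) for hKGA; glutamate detected via glutamate oxidase–HRP–Amplex Red. Substrate: 1 mM L-glutamine solution; buffer 45 mM KH2PO4, pH 8.2.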
TrxR1 inh = inhibitors of rat thioredoxin reductase 1; O89049; recombinant rTrxR1, NADPH fluorescence consumption, selenite substrate; Potency, µM (top dose mostly 114 µM), without a hit: top-dose activity change, negative = inhibition, most hits filed as inhibitors; 1% of 390,000 active; AID 588453; note: potency is the fitted concentration of half-maximal effect; nearly all actives have a fitted effect of over 65% in size
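Rat TrxR1 (90 nM in the dispensed reagent) was pre-reduced with 400 uM NADPH for 5 min at room temperature, then incubated with compound for 15 min. After 400 uM selenite was added, NADPH fluorescence (Ex 340/Em 450 nm) was followed for 8 min.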
mIDH1 inhibitor = blocks human mutant IDH1 R132H enzyme; O75874; IDH1-R132H enzyme, NADPH consumption, diaphorase/resazurin fluorescence; Potency, µM (doses to about 76.6 µM), for inactives: top-dose activity change, negative = inhibition, actives largely listed as inhibitors; 0.093% of 390,000 active; AID 602179; note: potency is the fitted concentration of half-maximal effect; nearly all actives have a fitted effect of over 65% in size
Target sequence (O75874 whole entry R132H, stated change not applied): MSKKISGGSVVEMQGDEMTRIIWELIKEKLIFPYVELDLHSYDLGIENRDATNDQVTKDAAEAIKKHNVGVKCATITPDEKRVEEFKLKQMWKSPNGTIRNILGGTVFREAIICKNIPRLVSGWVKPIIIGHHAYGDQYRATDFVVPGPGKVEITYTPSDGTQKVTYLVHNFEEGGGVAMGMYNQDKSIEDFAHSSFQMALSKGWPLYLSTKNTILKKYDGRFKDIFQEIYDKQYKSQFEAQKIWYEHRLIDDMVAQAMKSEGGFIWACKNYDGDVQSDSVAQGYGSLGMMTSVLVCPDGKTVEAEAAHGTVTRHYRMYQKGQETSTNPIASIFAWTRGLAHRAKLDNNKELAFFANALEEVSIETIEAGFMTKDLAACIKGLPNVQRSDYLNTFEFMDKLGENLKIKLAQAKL
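IDH1-R132H (0.5 ug/mL dispensed) in pH 7.5 Tris buffer was preincubated 30 min with compound, then given a substrate mix of 0.016 mM NADPH and 2 mM alpha-KG for 80 min at room temperature; remaining NADPH was read by diaphorase/resazurin fluorescence.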
TrxR1 substrate = is turned over as a substrate by rat TrxR1; 0.01% of 390,000 active; Potency, µM (highest dose often 114 µM), without a hit: at the top dose activity change, negative = substrate turnover; AID 588456; purified TrxR1 substrate turnover, NADPH consumption readout; note: potency is the fitted concentration of half-maximal effect; nearly all actives have a fitted effect of over 50% in size
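Rat TrxR1, dispensed at 90 nM, was prereduced with 400 uM NADPH (final) for 5 min at ~22 deg C, then incubated with compound 15 min before 400 uM selenite. A first-read NADPH fluorescence drop versus no-compound background flagged substrates.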
Numbers without * were called inactive; ! = not confirmed by another sample; [ ] = another dose, or the depositor's remark. The list is not random: actives were taken first. Their share in the collection is about 1.4%. Unless noted, calls come from the whole dose curve; as a rule, active = well fitted curve in the direction sought with a large enough effect; inconclusive = small, poorly fitted or top-dose-only effect, or another doubt; inactive = no such curve, though single readings can be large; an effect the other way counts as inactive or inconclusive. Unless noted, % is set by controls: 0 for no effect and ±100 for the full control effect.

Results for CCOc1ccc(C(=O)CCN2CCCCC2)cc1 ?
LDHA inh: -2.3; PKM2 act: -7.4%; GLS inh: 7.2%; TrxR1 inh: 0.708µM*; mIDH1 inhibitor: -0.3%; TrxR1 substrate: 12.5%

Results for CCOc1c(Br)cc(/C=C2/NC(=O)NC2=O)cc1Br ?
LDHA inh: 8.9

What do the screens show for `CC1=C/C(=N/NC(=S)NC2CCCCC2)CC(C)(C)C1`?
LDHA inh: -1.4

What do the screens show for `CS(=O)(=O)c1ccc(S(=O)CC(=O)Oc2ccc(Cl)cc2)c([N+](=O)[O-])c1` (stereo not given)?
LDHA inh: 16.0; PKM2 act: 16.2%; GLS inh: 0.0%; TrxR1 inh: 1.78µM*; mIDH1 inhibitor: -4.0%; TrxR1 substrate: 3.7%[57.1 µM]

Results for COc1ccc2c(c1C)CCC/C2=N\OC(=O)c1ccccc1F ?
LDHA inh: 6.1

What do the screens show for `CSc1ccc(NC(=O)CC2C=CCC2)cc1` (stereo not given)?
LDHA inh: 3.5

Results for O=C(O)CN1C(=O)C=CC1=O ?
LDHA inh: -7.4; GLS inh: -1.7%; mIDH1 inhibitor: -2.7%

Results for CN(CC(=O)NC(C)(C)C)C(=O)c1ccc2ccccc2n1 ?
LDHA inh: -32.5*

How did COc1ccc(N2C(=O)C3CC(C)=C(C)CC3C2=O)c(OC)c1 (stereo not given) do in these assays?
LDHA inh: 4.3; PKM2 act: -1.2%; GLS inh: -0.2%; TrxR1 inh: -4.4%; mIDH1 inhibitor: 1.0%; TrxR1 substrate: -5.3%

How did O=C(COC(=O)c1ccc(NS(=O)(=O)c2cccs2)cc1)NCc1ccco1 do in these assays?
LDHA inh: -8.4; PKM2 act: 14.1µM*; GLS inh: -31.2%; TrxR1 inh: inconclusive; mIDH1 inhibitor: -9.8%; TrxR1 substrate: 1.5%

Results for CN(C)c1cccc(N=C2C=C(N3CCOCC3)CC(C)(C)C2)c1 ?
LDHA inh: -31.3*; PKM2 act: -0.4%; GLS inh: 33.1%; TrxR1 inh: inconclusive; mIDH1 inhibitor: 8.7%; TrxR1 substrate: -8.2%

How did COc1ccc(C)c2sc(NC(=O)CCS(=O)(=O)c3ccccc3)nc12 do in these assays?
LDHA inh: 1.4; PKM2 act: -0.4%; GLS inh: 1.2%; TrxR1 inh: 39.8µM*; mIDH1 inhibitor: 11.0%; TrxR1 substrate: 1.6%

What do the screens show for `CC(C)(C)c1csc(NNC(=O)c2ccc(Br)cc2)n1`?
LDHA inh: -5.4; PKM2 act: -4.5%; GLS inh: 5.01µM*; TrxR1 inh: -1.9%[57.1 µM]; mIDH1 inhibitor: -13.7%; TrxR1 substrate: -7.9%[57.1 µM]

What do the screens show for `COc1cc(C2Nc3cccc4cccc(c34)N2)ccc1OC(C)=O`?
LDHA inh: 28.4; PKM2 act: 7.3%; GLS inh: 8.4%; TrxR1 inh: 10µM*; mIDH1 inhibitor: 8.2%; TrxR1 substrate: 1.2%

What do the screens show for `O=C(Cn1ccccc1=O)Nc1ccc(Br)cc1F`?
LDHA inh: -4.7

What do the screens show for `Cn1cc(CC(=O)N2CCC(NC(=O)C3CC3)CC2)c2ccccc21`?
LDHA inh: -2.0

How did Cc1ccccc1C(=O)Nc1ccccc1NC(=O)c1ccccc1Br do in these assays?
LDHA inh: -8.6; GLS inh: 1.5%; TrxR1 inh: 24.2%[57.1 µM]; mIDH1 inhibitor: 4.8%; TrxR1 substrate: 15.7%[57.1 µM]

What do the screens show for `COc1ccc(C(=O)CN2CCN(c3ccc(F)cc3)CC2)cc1OC`?
LDHA inh: 10.6; PKM2 act: 2.7%; GLS inh: 20.6%; TrxR1 inh: 20µM*; mIDH1 inhibitor: 5.0%; TrxR1 substrate: 1.6%

Results for CC(=O)Nc1ccc(C(=O)COC(=O)CCS(=O)(=O)c2ccccc2)cc1 ?
LDHA inh: 0.5; GLS inh: 5.8%; TrxR1 inh: 4.9%; mIDH1 inhibitor: -8.1%; TrxR1 substrate: -2.7%

Results for CC(=O)Nc1cc(S(=O)(=O)Nc2cccc(C)c2)c(C)cc1C ?
LDHA inh: -7.7; PKM2 act: 2.0%; GLS inh: -3.7%; TrxR1 inh: 14.5%[57.1 µM]; mIDH1 inhibitor: -2.1%; TrxR1 substrate: 1.5%[57.1 µM]

Results for CO[C@]1(NC(=O)CSCC#N)C(=O)N2C(C(=O)O)=C(CSc3nnnn3C)CS[C@H]21 ?
GLS inh: 29.6%

Results for Cc1cc(C(C)(C)C)ccc1OCCN(C)C ?
LDHA inh: -31.2*; PKM2 act: 4.2%; GLS inh: 3.5%; TrxR1 inh: -8.9%[57.1 µM]; mIDH1 inhibitor: -1.1%; TrxR1 substrate: -1.5%[57.1 µM]

Results for Cn1c(SCC(=O)N/N=C/C=C/c2ccccc2[N+](=O)[O-])nc2ccccc21 ?
LDHA inh: -8.8; PKM2 act: 1.0%; GLS inh: -7.1%; TrxR1 inh: -1.5%; mIDH1 inhibitor: 3.2%; TrxR1 substrate: -3.1%

Results for O=C(COC(=O)c1cc(-c2ccco2)nc2ccccc12)NCc1ccccc1 ?
LDHA inh: -1.1; PKM2 act: 13.3%; GLS inh: -9.0%; TrxR1 inh: 44.7µM*; mIDH1 inhibitor: 3.2%; TrxR1 substrate: 29.4%

What do the screens show for `COc1ccc(NC(=O)c2c(NC(=O)COc3ccccc3)sc3c2CCC(C(C)(C)C)C3)cc1` (stereo not given)?
LDHA inh: -7.8; GLS inh: -14.5%; TrxR1 inh: 15.1%; mIDH1 inhibitor: 40.8%; TrxR1 substrate: 0.7%

Results for O=c1[nH]c(CSc2nnc(N3CCCCC3)n2-c2ccccc2)nc2cc(Cl)ccc12 ?
LDHA inh: 1.1

What do the screens show for `O=C(COC(=O)Cc1cccc(C(F)(F)F)c1)NCc1ccco1`?
LDHA inh: 1.7; GLS inh: inconclusive; TrxR1 inh: 35.5µM*; mIDH1 inhibitor: -12.2%; TrxR1 substrate: -4.8%

What do the screens show for `CN(C)S(=O)(=O)c1cccc(NC(=S)N/N=C/c2ccc(O)c(O)c2O)c1`?
LDHA inh: 50.9; PKM2 act: 5.6%; GLS inh: 7.94µM*; TrxR1 inh: inconclusive; mIDH1 inhibitor: -7.0%; TrxR1 substrate: -7.7%

How did CCCCc1ccc(NC(=O)N2CCC3(CC2)OCCO3)cc1 do in these assays?
LDHA inh: 8.4

What do the screens show for `COc1ccc(N2Cc3cccc(C(=O)N4CCN(C(=O)c5ccco5)CC4)c3C2=O)cc1`?
LDHA inh: -0.9; PKM2 act: 25.4%; GLS inh: 17.8µM*; TrxR1 inh: inconclusive; mIDH1 inhibitor: -3.7%; TrxR1 substrate: -0.1%[57.1 µM]

What do the screens show for `NS(=O)(=O)c1ccc(NC2=CC(c3ccc([N+](=O)[O-])cc3)N(c3ccc(S(N)(=O)=O)cc3)C2=O)cc1` (stereo not given)?
LDHA inh: inconclusive; PKM2 act: 3.5%; GLS inh: 17.7%; TrxR1 inh: 50.1µM*; mIDH1 inhibitor: -1.3%; TrxR1 substrate: -7.1%
